Assay results: PubChem BioAssay (Tox21)
Records with an inconclusive call do not appear. Active and inactive are the calls of the source. Calls come from the whole dose curve; as a rule, active = well fitted curve in the direction sought with a large enough effect in the repeat runs; inconclusive = weak or mixed curves; inactive = no such curve, though single readings can be large; an effect the other way counts as inactive or inconclusive.

Columns and labels:
[1] = qHTS RealTime-Glo MT Cell Viability Assay in HepG2 cells - 8 hour (AID 1224873); note: nearly all actives have a fitted effect of over 55% in size
In short: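 HepG2 cells mixed with RealTime-Glo MT reagents (NanoLuc plus cell-permeant prosubstrate) were seeded at 600 cells/well, incubated 5 h at 37 C/5% CO2, then pinned with compounds in DMSO; nonlytic luminescence tracked viability during 40 h treatment.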

[2] = A CellTox Green Cytotoxicity Assay to monitor cytotoxicity in HEK293 cells - 24 hour (AID 1224875); note: nearly all actives have a fitted effect of over 45% in size; note: potency is the fitted concentration of half-maximal effect; for activity change: series mostly up to about 77 µM
In short: (§1)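 HEK293 cells, 600/well, were preincubated 5 hours and then exposed to compounds at 37 C for up to 40 hours. A cell-impermeant cyanine dye staining dead-cell DNA was read by fluorescence at 0, 8, 16, 24, 32 and 40 h time points.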

[3] = A CellTox Green Cytotoxicity Assay to monitor cytotoxicity in HepG2 cells - 16 hour (AID 1224876); note: nearly all actives have a fitted effect of over 45% in size
In short: (§2)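 HepG2 cells, 600/well, preincubated 5 h with CellTox Green dye, then exposed to Tox21 compounds in DMSO at 37 C for up to 40 h. Dead-cell DNA fluorescence read at the indicated time point.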

[4] = qHTS RealTime-Glo MT Cell Viability Assay in HepG2 cells - 32 hour (AID 1224877); note: nearly all actives have a fitted effect of over 55% in size
In short: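 qHTS, HepG2, 600 cells/well, RealTime-Glo (NanoLuc + prosubstrate) added with cells; 5 h preincubation; DMSO compound addition; 37 C; luminescence at 0/8/16/24/32/40 h.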

[5] = A CellTox Green Cytotoxicity Assay to monitor cytotoxicity in HepG2 cells - 24 hour (AID 1224878); note: nearly all actives have a fitted effect of over 45% in size; note: potency is the fitted concentration of half-maximal effect
In short: as §2

[6] = A CellTox Green Cytotoxicity Assay to monitor cytotoxicity in HepG2 cells - 40 hour (AID 1224879); note: nearly all actives have a fitted effect of over 40% in size; note: potency is the fitted concentration of half-maximal effect
In short: as §2

[7] = qHTS RealTime-Glo MT Cell Viability Assay in HEK293 cells - 0 hour (AID 1224880); note: top concentration of the series differs between compounds; nearly all actives have a fitted effect of over 45% in size
In short: (§3)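 600 cells/well were plated with the nonlytic NanoLuc/prosubstrate reagent, pre-incubated 5 h, then given 23 nL of compound in DMSO. Incubation at 37 C for 40 h, with luminescence from viable-cell-reduced substrate read repeatedly from 0 h.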

[8] = A CellTox Green Cytotoxicity Assay to monitor cytotoxicity in HEK293 cells - 32 hour (AID 1224881); note: nearly all actives have a fitted effect of over 40% in size
In short: as §1

[9] = qHTS RealTime-Glo MT Cell Viability Assay in HEK293 cells - 40 hour (AID 1224874); details: RealTime-Glo luminescence; max response: active compounds read low; note: nearly all actives have a fitted effect of over 50% in size; note: potency is the fitted concentration of half-maximal effect
In short: as §3
% is set by controls: 0 for no effect and ±100 for the full control effect.

Cc1ccccc1C(=O)Nc1ccc(C(=O)N2CCCC(O)c3cc(Cl)ccc32)c(C)c1 (stereo not given)
inactive: outcome [1] | Potency [2] | Potency [3] | Potency [4] | Potency [5] | Potency [6] | outcome [7] | Potency [8]

C=C(C)C(=O)OCCOP(=O)(O)O
inactive: outcome [1] | max response [9] 13.8% | Potency [3] | Potency [4] | Potency [5] | Potency [6] | outcome [7] | Potency [8]

CCCCCCOc1ccc(N)cc1
active: Potency [2] 49 µM
inactive: outcome [1] | Potency [3] | Potency [4] | outcome [7] | Potency [8]

COc1ccc(Nc2ccc(OC)cc2)cc1
inactive: Potency [3] | Potency [4] | Potency [5] | Potency [6] | Potency [8]

CC(C)C1=CC2=CC[C@@H]3[C@](C)(CCC[C@@]3(C)C(=O)O)[C@H]2CC1
inactive: outcome [1] | max response [9] 3.7% | Potency [3] | Potency [4] | Potency [5] | Potency [6] | outcome [7] | Potency [8]

CC1(C)O[C@@H]2C[C@H]3[C@@H]4CCC5=CC(=O)CC[C@]5(C)[C@@]4(F)[C@@H](O)C[C@]3(C)[C@]2(C(=O)CCl)O1
inactive: Potency [2] | Potency [3] | Potency [4] | Potency [5] | Potency [6] | Potency [8]

O=C(O)CN(CCN(CC(=O)O)CC(=O)O)CCN(CC(=O)O)CC(=O)O
inactive: viability change, negative = cytotoxic [1] -0.356% [at 15.8 µM] | cytotoxicity increase [3] 29.9% [at 15.8 µM] | activity change, negative = cytotoxic [4] 0.371% [at 15.8 µM] | cytotoxicity [5] 28.9% [at 15.8 µM] | cytotoxicity increase [6] 29.3% [at 15.8 µM] | activity change, negative = cytotoxicity [7] 6.1% [at 15.8 µM] | cytotoxicity increase [8] 18.1% [at 15.8 µM]

CCOC(=O)C(Br)c1ccccc1 (stereo not given)
inactive: max response [9] 15.2% | Potency [2] | Potency [3] | Potency [4] | Potency [5] | Potency [6] | outcome [7] | Potency [8]

CC(C)CCCCCCc1ccc(OCCOCCO)cc1
inactive: outcome [1] | Potency [2] | Potency [3] | Potency [4] | Potency [5] | Potency [6] | outcome [7] | Potency [8]

COc1cc2c(cc1N)oc1ccccc12
inactive: outcome [1] | Potency [3] | Potency [4] | Potency [5] | Potency [6] | outcome [7] | Potency [8]

CCCCOc1cc(C(=O)NCCN(CC)CC)c2ccccc2n1
active: Potency [5] 21.3 µM | Potency [6] 23.9 µM
inactive: outcome [1] | Potency [2] | Potency [4] | outcome [7] | Potency [8]

CC(=O)Oc1cc(C(C)C)c(OCCN(C)C)cc1C
inactive: Potency [2] | Potency [3] | Potency [4] | Potency [5] | Potency [6] | outcome [7] | Potency [8]

O=C1Nc2ccc([N+](=O)[O-])cc2C1=O
inactive: outcome [1] | Potency [2] | Potency [3] | Potency [4] | Potency [5] | Potency [6] | Potency [8]

COc1ccc2nc(NC(=O)Nc3ccccc3)sc2c1
inactive: outcome [1] | Potency [3] | Potency [4] | outcome [7]
active: Potency [9] 6.01 µM | Potency [6] 4.25 µM

CCN1CC(CCN2CCOCC2)C(c2ccccc2)(c2ccccc2)C1=O (stereo not given)
inactive: outcome [1] | Potency [2] | Potency [3] | Potency [4] | Potency [5] | Potency [6] | outcome [7] | Potency [8]

CC(C)C[C@H](NC(=O)OCC1c2ccccc2-c2ccccc21)C(=O)O
inactive: max response [9] -12.9% | Potency [3] | Potency [4] | Potency [5] | Potency [6] | outcome [7] | Potency [8]

CCOc1ccccc1N
inactive: Potency [3] | Potency [4] | Potency [5] | Potency [6] | outcome [7] | Potency [8]

CCN(CC)CCOc1ccc(Cc2ccccc2)cc1
active: Potency [6] 26.8 µM
inactive: Potency [2] | Potency [4] | outcome [7] | Potency [8]

Nc1ccc(Oc2ccc(N)c(N)c2)cc1
inactive: Potency [2] | Potency [3] | Potency [4] | outcome [7] | Potency [8]

CCNCCO
inactive: max response [9] 9.13% | Potency [2] | Potency [3] | Potency [4] | Potency [5] | Potency [6] | outcome [7] | Potency [8]

CC[C@H]1CC[C@H](NCc2cc3c(cc2OC)[C@H]2C[C@H]2C(=O)N3C)[C@H](c2ccccc2)N1
inactive: Potency [3] | Potency [4] | outcome [7] | Potency [8]
active: Potency [9] 21.9 µM

CCCNC(C)C(=O)Nc1c(C)csc1C(=O)OC (stereo not given)
inactive: outcome [1] | max response [9] -5.59% | Potency [3] | Potency [4] | Potency [5] | Potency [6] | outcome [7] | Potency [8]
